Source: PubChem BioAssay
RGS4 inh – inhibitors of human regulator of G protein signaling 4. Potency, µM (top dose mostly 114 µM), for inactives: at the top dose activity change, negative = inhibition, actives largely listed as inhibitors. P49798. Transcreener GDP fluorescence polarization, RGS4-accelerated GTP hydrolysis. hit rate 0.039% among 390,000. AID 504845; active means well fitted inhibition curve with a large enough effect; inconclusive means small, poorly fitted or top-dose-only effect; inactive means no such curve, though single readings can be large or run the other way; further: potency means the concentration at half of the fitted maximal effect; on the % scale 0 is the no-effect control and ±100 the full control effect; nearly all actives have a fitted effect of over 75% in size
Target sequence (P49798 whole entry, looked up): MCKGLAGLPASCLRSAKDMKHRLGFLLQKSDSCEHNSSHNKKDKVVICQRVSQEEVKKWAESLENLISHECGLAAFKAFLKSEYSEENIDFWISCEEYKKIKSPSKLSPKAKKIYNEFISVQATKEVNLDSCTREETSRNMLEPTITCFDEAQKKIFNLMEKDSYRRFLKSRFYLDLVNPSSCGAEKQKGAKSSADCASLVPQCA
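MLSMR compounds (23 nl, pin-transferred) preincubated 10 min at room temperature with a 500nM (2x) first reagent, then RGS4 at 900nM (2x) plus Transcreener GDP mix added; fluorescence polarization (620/688 nm) read before and after 90 min at 30 °C.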
D3 ag – activates the human D3 dopamine receptor. P35462. D3R DiscoveRx beta-arrestin cells, luminescence, 90 min. max activation, %. hit rate 0.58% among 410,000. AID 652048; in the data active means max activation above about 30%; further: 0% is about no effect
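Cells at 1500/well, incubated overnight, then treated with pinned compounds (dopamine as control) for 90 min at 37 degrees C. DiscoveRx reagent added for 30 - 60 minutes at room temperature; luminescence read.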
D3 antag – antagonists of human D3 dopamine receptor; hit rate 2.5% among 360,000; max response, negative = inhibition, %; D3R cells, DiscoveRx beta-arrestin luminescence, antagonist mode; hits give low values; P35462; in the data active means max response below about -50%; inconclusive means no clear call, values can overlap the other calls; further: on the % scale 0 is the no-effect control and ±100 the full control effect
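Cells plated overnight at 1500 cells/well, then exposed to library compounds with dopamine controls for 90 minutes at 37 degrees C. DiscoveRx reagent added for 30–60 minutes at room temperature; luminescence read, quantitative HTS format.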
LDHA inh – blocks human lactate dehydrogenase A | purified LDHA, NADH/diaphorase-resazurin fluorescence; hits give low values | activity change, % (values are at about 110 or 230 µM) | hit rate 0.15% among 480,000 | AID 1347041; in the data active means activity change below about -30%; inconclusive means mostly about -25% to -30%;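 further: plate controls were DMSO wells for no effect and wells without enzyme for full effect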
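Enzyme activity of human lactate dehydrogenase 5 (2 nM; 0.06 mM NADH, 0.2 mM pyruvate, 5 min, RT) is measured via a resazurin/diaphorase fluorescence readout of residual NADH.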
PI4K2A block – blocks human PI4K2A kinase activity; Q9BTU6; purified PI4K2A, ADP-Glo luminescence, 1 h; hits give low values; activity change, negative = inhibition, % at 76.9 µM; hit rate 0.13% among 420,000; in the data active means activity change below about -50%; inconclusive means mostly about -30% to -49%;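 further: -100% = wells without enzyme as full effect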
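Compounds are screened against recombinant PI4K2A using PI as substrate and ATP, the latter dispensed at 300 microM. Reactions run one hour at ambient temperature before ADP-Glo detection; full inhibition defined by wells lacking enzyme.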
pAkt inh – blocks phosphorylation of Akt; hit rate 0.32% among 360,000; AID 651550; activity change, % for hits at 50 µM; Neuro2A IGF-stimulated pAkt S473 HTRF, 20 min; hits give low values; in the data active means activity change below about -80%; inconclusive means mostly about -51% to -80%; further: on the % scale 0 is the no-effect control and ±100 the full control effect
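Single-point screen (50 µM final compound) in Neuro2A cells stimulated 20 min with 6 nM IGF at 37 deg C. After lysis, Ser473-phosphorylated Akt read by HTRF (ex 330 nm, em 615/665 nm) as the 665/615 ratio.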
The depositor's hits bear a star; ! = not active in a repeat. Only some compounds are listed: those with a hit (about 2.8% of all), similar ones and a draw of the others.

What do the screens show for `O=C(O)CN1C(=O)/C(=C\c2cc(Br)ccc2OCc2ccc(F)cc2)SC1=S`?
RGS4 inh: inconclusive; D3 ag: 2; D3 antag: 12; LDHA inh: -34*; PI4K2A block: -6; pAkt inh: inactive

How did CCCCN1CCNC[C@H]1Cc1ccc(O)cc1 do in these assays?
RGS4 inh: 27%; D3 ag: -10; D3 antag: -92*; LDHA inh: -3; PI4K2A block: -2; pAkt inh: inactive

What do the screens show for `Cc1sc(-n2c(C)cc(/C=C3\SC(=S)NC3=O)c2C)c(C#N)c1C`?
RGS4 inh: -47%; D3 ag: -21; D3 antag: -71*; LDHA inh: -7; PI4K2A block: -5

What do the screens show for `CC1CCN(CCCCOc2ccc(C(C)(C)C)cc2)CC1`?
RGS4 inh: -6%; D3 ag: -20; D3 antag: -88*; LDHA inh: -10; PI4K2A block: 7; pAkt inh: inactive

What do the screens show for `O=C(Nc1ccc(S(=O)(=O)N2CCOCC2)cc1)C1CC(=O)N(CCc2ccc(F)cc2)C1` (centres undefined)?
LDHA inh: 1

What do the screens show for `COc1ccc(-c2noc3c2-c2nc(-c4cccc(C)c4)sc2CC3)cc1`?
RGS4 inh: -8%; D3 ag: 59*; D3 antag: 45; LDHA inh: -5; PI4K2A block: 4; pAkt inh: inactive

Results for CCOc1ccc(S(=O)(=O)Nc2ccccc2SC)cc1 ?
RGS4 inh: -23%; D3 ag: -17; D3 antag: -65*; LDHA inh: -3; PI4K2A block: 0

Results for O=S1(=O)CCO[C@H]2Cc3ccccc3[C@H]2N1Cc1cccc(Cl)c1 ?
RGS4 inh: -19%; D3 ag: 6; D3 antag: -8; LDHA inh: 5; PI4K2A block: -1; pAkt inh: inactive

What do the screens show for `Cc1ccc(S(=O)(=O)C(CC(=O)c2ccccc2)C(=O)c2ccc(Cl)cc2)cc1` (centres undefined)?
LDHA inh: 4

What do the screens show for `O=[N+]([O-])c1ccc(N2CCNCC2)cc1Sc1nc2ccccc2[nH]1`?
RGS4 inh: 24%; D3 ag: -16; D3 antag: -66*; LDHA inh: -5; PI4K2A block: 0; pAkt inh: inactive

How did O=C(Cc1ccccc1F)Nc1ccccc1N1CCCC1 do in these assays?
RGS4 inh: -1%; D3 ag: -3; D3 antag: 0; LDHA inh: 0; PI4K2A block: -1; pAkt inh: inactive

Results for COc1cc2[nH]c(=O)n(CCC(=O)NCCCN3CCN(c4ccccc4F)CC3)c(=O)c2cc1OC ?
RGS4 inh: -4%; D3 ag: 30*; D3 antag: inconclusive; LDHA inh: 0; PI4K2A block: 4; pAkt inh: inactive

Results for Cc1ccc(NC(=O)c2ccc3ncsc3c2)cc1C ?
LDHA inh: 0

How did CC(Oc1ccccc1F)C(=O)Nc1ccc(-c2nc3ccccc3o2)cc1 (centres undefined) do in these assays?
LDHA inh: 6

How did Cc1ccc2nc(-c3ccncc3)cc(-c3ccccc3)c2c1 do in these assays?
RGS4 inh: 20%; D3 ag: 57*; D3 antag: 24; LDHA inh: -8; PI4K2A block: -2; pAkt inh: inactive

Results for Cc1ccc(C)c(N2CCN(C(=O)C3CCN(S(=O)(=O)c4cccc5nsnc45)CC3)CC2)c1 ?
RGS4 inh: -20%; D3 ag: -3; D3 antag: 21; LDHA inh: 1; PI4K2A block: -61*; pAkt inh: inactive
